These results are taken from PubChem BioAssay (Tox21).

Inconclusive results are not listed. Calls of active or inactive are those of the source. Unless noted, the call rests on the fitted dose curve; in most records, active means well fitted curve in the direction sought with a large enough effect in the repeat runs; inconclusive means weak or mixed curves; inactive means no such curve, though single readings can be large; an effect the other way counts as inactive or inconclusive.

Assay [1] can be described thus: qHTS assay to identify small molecule agonists of H2AX (AID 1224845; active means well fitted activation curve with a large enough effect in the signal ratio in the repeat runs, not every such curve was filed as active; the % refers to the signal ratio; further: potency means the concentration at half of the fitted maximal effect). The method in brief: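 Wild-type CHO-K1 cells plated overnight, then exposed 3 hr at 37C to compounds at 15 concentrations (0.76% DMSO). Lysed, then HTRF anti-pH2AX(S139)-cryptate/anti-H2AX-d2 detection after 24 hr at room temperature; emissions 665 and 620 nm.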
The nature of assay [2]: qHTS assay to identify small molecule agonists of H2AX - cell viability counter screen (AID 1224847; calls by dose curve; further: nearly all actives have a fitted effect of over 30% in size; further: potency means the concentration at half of the fitted maximal effect). The procedure, abridged:
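Cells plated first: CHO-K1, 1000 per well in 10% FBS medium, incubated overnight at 37C. Then 15-point compound titration added (final DMSO 0.76%) for 3 hr. Finally CellTiter-Glo added and luminescence read.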

Assay [3] in a line: qHTS assay to identify small molecule agonists of the estrogen related receptor (ERR) signaling pathway from Tox21 library (AID 1224849; calls by dose curve; further: nearly all actives have a fitted effect of over 15% in size). To be noted: ERR reporter cell line, ONE-Glo luciferase, 18 h; at 92.4 µM (top of the series) unless noted. The procedure, abridged: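 Luciferase activity in ERR pathway reporter cells served as the agonist readout; exposure lasted 18 h at 37 C, with ONE-Glo detection after 30 min at room temperature.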

Assay [4] in a line: qHTS RealTime-Glo MT Cell Viability Assay in HEK293 cells - 32 hour (AID 1224868). Further: nearly all actives have a fitted effect of over 50% in size. Further: potency means the concentration at half of the fitted maximal effect. The procedure, abridged:
(§1)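 Quantitative high-throughput screen of the Tox21 10K library in HEK293: cells and RealTime-Glo reagents plated together, compound added at 5 h, luminescence monitored through 40 h at 37 C.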

Assay [5] is described as follows: A CellTox Green Cytotoxicity Assay to monitor cytotoxicity in HEK293 cells - 0 hour (AID 1224869). Further: nearly all actives have a fitted effect of over 50% in size. The procedure, abridged: (§2)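 Real-time, in one plate: 600 HEK293 cells/well with dead-cell DNA dye, pinned compound after 5 h, 37 C incubation over 40 h; viable cells give no appreciable fluorescence.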
Assay [6] can be described thus: qHTS RealTime-Glo MT Cell Viability Assay in HepG2 cells - 40 hour (AID 1224870). Further: nearly all actives have a fitted effect of over 50% in size. Further: potency means the concentration at half of the fitted maximal effect. The procedure, abridged:
(§3)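 HepG2 cells mixed with RealTime-Glo MT reagents (NanoLuc plus cell-permeant prosubstrate) were seeded at 600 cells/well, incubated 5 h at 37 C/5% CO2, then pinned with compounds in DMSO; nonlytic luminescence tracked viability during 40 h treatment.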

Assay [7] is described as follows: A CellTox Green Cytotoxicity Assay to monitor cytotoxicity in HEK293 cells - 40 hour (AID 1224871). Further: nearly all actives have a fitted effect of over 45% in size. Further: potency means the concentration at half of the fitted maximal effect. The procedure, abridged: as §2
The nature of assay [8]: qHTS RealTime-Glo MT Cell Viability Assay in HEK293 cells - 16 hour (AID 1224872). Further: nearly all actives have a fitted effect of over 50% in size. Further: potency means the concentration at half of the fitted maximal effect. The procedure, abridged: as §1
Assay [9] is described as follows: qHTS RealTime-Glo MT Cell Viability Assay in HEK293 cells - 40 hour (AID 1224874). Further: nearly all actives have a fitted effect of over 50% in size. Further: potency means the concentration at half of the fitted maximal effect. To be noted: RealTime-Glo luminescence; max response: active compounds read low. The method in brief: (§4)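 Kinetic, non-lysing viability readout. Seed HEK293 (600/well) with reagent, incubate 5 h at 37 C/5% CO2, pin 23 nL compound in DMSO, incubate at 37 C, read luminescence at 0, 8, 16, 24, 32, 40 h.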

Assay [10] can be described thus: A CellTox Green Cytotoxicity Assay to monitor cytotoxicity in HEK293 cells - 24 hour (AID 1224875). Further: nearly all actives have a fitted effect of over 45% in size. Further: potency means the concentration at half of the fitted maximal effect. The procedure, abridged: as §2
Assay [11] is described as follows: qHTS RealTime-Glo MT Cell Viability Assay in HepG2 cells - 32 hour (AID 1224877). Further: nearly all actives have a fitted effect of over 55% in size. Further: potency means the concentration at half of the fitted maximal effect. The method in brief:
(§5)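 Compound treatment began 5 h after plating HepG2 cells (600/well) with NanoLuc luciferase and prosubstrate. Plates stayed at 37 C for 40 h; luminescence was captured at six time points, 0 h through 40 h.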

Assay [12] is described as follows: A CellTox Green Cytotoxicity Assay to monitor cytotoxicity in HepG2 cells - 24 hour (AID 1224878). Further: nearly all actives have a fitted effect of over 45% in size. Further: potency means the concentration at half of the fitted maximal effect. The method in brief: (§6)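 Cytotoxicity was tracked as dead-cell DNA fluorescence in HepG2 cells treated with test compounds at 37 C; each time-point value comes from one kinetic series spanning 0, 8, 16, 24, 32 and 40 h.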
Assay [13] in a line: A CellTox Green Cytotoxicity Assay to monitor cytotoxicity in HepG2 cells - 40 hour (AID 1224879). Further: nearly all actives have a fitted effect of over 40% in size. Further: potency means the concentration at half of the fitted maximal effect. The procedure, abridged: as §6
Assay [14] in a line: qHTS RealTime-Glo MT Cell Viability Assay in HEK293 cells - 0 hour (AID 1224880). Further: top concentration of the series differs between compounds; nearly all actives have a fitted effect of over 45% in size. The procedure, abridged: as §4
A short description of assay [15]: qHTS RealTime-Glo MT Cell Viability Assay in HepG2 cells - 24 hour (AID 1224867). Further: nearly all actives have a fitted effect of over 50% in size. Further: potency means the concentration at half of the fitted maximal effect. The procedure, abridged: as §5
The nature of assay [16]: qHTS RealTime-Glo MT Cell Viability Assay in HepG2 cells - 8 hour (AID 1224873). Further: nearly all actives have a fitted effect of over 55% in size. Further: potency means the concentration at half of the fitted maximal effect. The procedure, abridged:
as §3

Assay [17] in a line: A CellTox Green Cytotoxicity Assay to monitor cytotoxicity in HepG2 cells - 16 hour (AID 1224876). Further: nearly all actives have a fitted effect of over 45% in size. Further: potency means the concentration at half of the fitted maximal effect. The method in brief:
as §6

Assay [18] in a line: qHTS assay to identify small molecule antagonists of the estrogen related receptor (ERR) signaling pathway from Tox21 library (AID 1224848). Further: nearly all actives have a fitted effect of over 50% in size. The method in brief: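 First, 2,000 ERR cells per well were plated and held 6 h at 37 C/5% CO2. Next, compounds in DMSO were pinned in and left 18 h at 37 C. Finally, ONE-Glo was added and luminescence read after 30 min at room temperature.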

Assay [19] in a line: qHTS assay to identify small molecule agonists of the hypoxia (HIF-1) signaling pathway (AID 1224846; active means well fitted activation curve with a large enough effect in the signal ratio in the repeat runs, not every such curve was filed as active; the % refers to the signal ratio). The procedure, abridged:
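ME-180 HRE-bla reporter cells; compounds in DMSO, 17 h at 37C; read-out beta-lactamase via CCF4-AM FRET.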
On the % scale 0 is the no-effect control and ±100 the full control effect.

Take `CN1C(=O)[C@@H](NC(=O)c2cc3ccccc3[nH]2)N=C(c2ccccc2)c2ccccc21`: the Potency entry in assay [1], in [2], in assay [4], in [5], in assay [6] and in [7] was “inactive” in each case. Besides, the Potency result in assay [8], in assay [10], in assay [11], in [12], in assay [13] and in assay [14] was “inactive” each time. For the same compound, in assay [3], the activity change, positive = activation is -21.2% [at 42.5 µM] (inactive). The max response in [9] is 20% (inactive).

`CC(=O)[O][Pb]([c]1ccccc1)([c]1ccccc1)[c]1ccccc1`: the Potency was 0.8 µM (active) in assay [1]; 25.3 µM (active) in assay [2]; 1.1 µM (active) in [15]; 0.49 µM (active) in assay [4]; 0.871 µM (active) in assay [6]; 2.45 µM (active) in [7]. Besides, the Potency was 0.49 µM (active) in [8]; 3.47 µM (active) in [16]; 0.389 µM (active) in assay [9]; 3.89 µM (active) in assay [10]; 1.95 µM (active) in assay [17]; 0.977 µM (active) in assay [11]. The Potency in assay [12] is 1.38 µM (active); in [13], 0.977 µM (active). In addition, the activity change, positive = activation in assay [3] is -77.1% (inactive). In addition, the Potency entry in assay [5] is “inactive”.

As to `O=[N+]([O-])c1ccc(CCl)cc1`, the Potency result in [1], in assay [2], in [18], in assay [15], in [5] and in assay [6] was “inactive” each time. The Potency result in assay [7], in assay [8], in assay [16], in [10], in [17] and in [11] was “inactive” each time. For the same compound, the Potency result in [12], in [13] and in assay [14] was “inactive” each time.

As to `COC(=O)/C=C(\C)OP(=O)(OC)OC`, the Potency entry in assay [1], in assay [2], in [15], in [4], in assay [5] and in [6] was “inactive” in each case. Besides, the Potency entry in assay [7], in assay [8], in assay [16], in [10], in assay [17] and in [11] was “inactive” each time. Also, the Potency result in assay [12], in [13] and in assay [14] was “inactive” in each case. For the same compound, the activity change, positive = activation in assay [3] was -31.3% (inactive). The max response in assay [9] is -4% (inactive).

Consider `CCOP(=S)(NC(C)C)Oc1ccccc1C(=O)OC(C)C` (stereo not drawn), for which the Potency entry in assay [1], in [5], in [7], in assay [16], in assay [10] and in assay [17] was “inactive” throughout. In [12], the Potency entry was “inactive”. Moreover, in assay [3], the activity change, positive = activation was -39.6% (inactive). In addition, the Potency in [4] was 43.6 µM (active); in [9], 43.6 µM (active); in [13], 38.9 µM (active).

With `CN1C2CCC(C)(C)C1CC(OC(=O)C(O)(c1cccs1)c1cccs1)C2` (stereo not drawn), the Potency entry in assay [1], in assay [2], in [15], in assay [4], in assay [5] and in [6] was “inactive” each time. The Potency entry in assay [7], in [8], in assay [16], in assay [10], in [11] and in assay [12] was “inactive” in each case. The Potency entry in assay [13] and in assay [14] was “inactive” each time. Further, the max response in [9] was -25.3% (inactive).

For `CO/N=C(\C(=O)OC)c1ccccc1CO/N=C(\C)c1cccc(C(F)(F)F)c1`, the Potency result in assay [1], in assay [15], in [5], in assay [6], in assay [16] and in assay [10] was “inactive” each time. Moreover, the Potency entry in assay [17], in [11], in assay [12], in assay [13] and in [14] was “inactive” throughout. Besides, the Potency in assay [2] is 2.01 µM (active); in assay [4], 12.3 µM (active); in [7] it was 6.92 µM (active); in assay [9], 6.16 µM (active).

With `O=[N+]([O-])c1cccc2cccc([N+](=O)[O-])c12`, the Potency entry in [19], in assay [2], in assay [15], in assay [4], in assay [5] and in assay [6] was “inactive” in each case. The Potency result in assay [7], in assay [8], in [16], in [10], in assay [17] and in [11] was “inactive” throughout. In addition, the Potency entry in assay [12], in assay [13] and in assay [14] was “inactive” in each case. The max response in assay [9] is -12.3% (inactive).

As to `Cc1cc(C2CC2)nc(Nc2ccccc2)n1`, the activity change, positive = activation in assay [3] is 13.7% (active). For the same compound, the Potency is 24.5 µM (active) in [4], 21.9 µM (active) in assay [8] and 21.9 µM (active) in assay [9]. Moreover, the Potency result in assay [5], in assay [6], in [10] and in [14] was “inactive” throughout.

As to `O=[N+]([O-])c1ccc(Cl)c(Cl)c1Cl`, the Potency entry in assay [1], in assay [19], in assay [15], in assay [4], in [5] and in assay [6] was “inactive” each time. Further, the Potency result in assay [8], in assay [16], in assay [17], in assay [11], in [12] and in assay [13] was “inactive” throughout. Besides, the Potency result in assay [14] was “inactive”. Moreover, the activity change, positive = activation in [3] is -11% (inactive). For the same compound, the Potency was 34.2 µM (active) in assay [7] and 24.2 µM (active) in assay [10]. For the same compound, the max response in assay [9] was -8.94% (inactive).

For `CO/N=C(/C1=NOCCO1)c1ccccc1Oc1ncnc(Oc2ccccc2Cl)c1F`, the Potency entry in assay [1], in assay [5], in assay [7], in [8], in assay [16] and in assay [10] was “inactive” in each case. In addition, the Potency entry in [17], in [12], in assay [13] and in [14] was “inactive” each time. Also, the Potency in assay [2] was 12.7 µM (active).

For `CCCCCCCc1ccc(O)cc1`, the Potency in assay [2] is 50.5 µM (active); in assay [4], 19.5 µM (active); in assay [7] it was 43.6 µM (active); in assay [8], 11 µM (active); in assay [9], 21.9 µM (active); in assay [10], 43.6 µM (active). Besides, the Potency in assay [17], in assay [12] and in assay [13] was 21.9 µM (active) each time. Also, the Potency entry in assay [5], in assay [6], in [11] and in [14] was “inactive” each time.

For the compound `Nc1ccc(N=Nc2ccccc2)cc1`, the Potency entry in assay [18], in assay [15], in assay [5], in assay [6], in assay [7] and in assay [10] was “inactive” each time. Also, the Potency entry in [11], in assay [12] and in assay [14] was “inactive” in each case. Besides, the activity change, positive = activation in assay [3] is 69.2% (active).
